# PubChem BioAssay (NCI)
# The panel holds about 83,000 compounds, 20% with a hit somewhere; the sample as a whole holds those more often.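 Note: values are percent growth. 100 is the growth of untreated cells, values between 100 and 0 indicate rising inhibition; between -100 and 0 indicates cell death.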 Values without a mark were called inactive. The source made the active and inactive calls. The calls were made as follows: active = growth percent below 10; inactive = the rest.
# How the values were obtained:
# Assay in all cases: NCI-60 one-dose screen, 48 h (100 = growth as untreated, 0 = no growth, -100 = all killed)
# Conditions in all cases: 10 µM unless noted
# [1] = tested on: RPMI-8226 leukemia
# [2] = tested on: OVCAR-8 ovarian
# [3] = tested on: OVCAR-5 ovarian
# [4] = tested on: OVCAR-4 ovarian
# [5] = tested on: SK-OV-3 ovarian
# [6] = tested on: IGROV1 ovarian
# [7] = tested on: OVCAR-3 ovarian
# [8] = tested on: HS 578T breast
# [9] = tested on: NCI/ADR-RES ovarian
# [10] = tested on: T-47D breast
# [11] = tested on: BT-549 breast
# [12] = tested on: MDA-MB-435 melanoma
# [13] = tested on: SW-620 colon
# [14] = tested on: MCF7 breast
# [15] = tested on: HCT-116 colon
# [16] = tested on: HCC-2998 colon
# [17] = tested on: KM12 colon
Compound,growth [1],growth [2],growth [3],growth [4],growth [5],growth [6],growth [7],growth [8],growth [9],growth [10],growth [11],growth [12],growth [13],growth [14],growth [15],growth [16],growth [17]
CCOC(=O)c1cc(/C(=N\O)c2cc(OC)c(OC)c(OC)c2)n2c(C)cccc12,41.5%,54.3%,73.2%,54.1%,38.4%,52.5%,15.7%,12.4%,29.3%,27.7%,19.4%,-10.2% (active),23.3%,17.1%,27.2%,70.8%,27.9%
Cc1ccc2c(c1)ncn2-c1ncnc2c1CC(C)c1ccccc1N2C (stereo not given),-9.63% (active),8.64% (active),54.8%,46.5%,29.6%,16.3%,9.32% (active),20.2%,17.1%,24.4%,-6.44% (active),11.8%,22.9%,12.9%,10.1%,26.8%,10.5%
CCO/C=N/NC(=O)c1ccncc1,108%,108%,103%,109%,109%,108%,106%,105%,111%,106%,114%,110%,104%,101%,105%,113%,106%
COc1cc(Cn2c(-c3nonc3N)nc3ccccc32)ccc1C,19.2%,31.6%,34%,62.6%,29.9%,47.6%,-34.7% (active),22.5%,21.2%,37.2%,66.9%,-30.6% (active),–,20.7%,20.3%,23.5%,–
C/C1=C\CCC2(C)OC2CC2CCC(C)(O)C(CC1)C2(C)C (stereo not given),111%,89.8%,112%,99.7%,112%,93.9%,118%,83.8%,104%,91.7%,49.8%,110%,97.1%,102%,98.6%,–,108%
COc1ccc(/C=N/NC(=O)Cn2c(Cc3cccc4ccccc34)nc3ccccc32)cc1,88.3%,93.7%,96%,104%,106%,108%,101%,95.8%,93.6%,85.8%,107%,103%,109%,92.4%,100%,107%,98%
COc1ccc(/C(=N/O)c2cc(F)c(F)c(OC)c2F)cc1O,22.1%,17.7%,52.1%,58.6%,17.3%,50.6%,-2.69% (active),8.26% (active),17.4%,28.4%,33.5%,-35.7% (active),–,18.7%,15.6%,42.7%,29.3%
COc1cc(/C=C2\C=C(c3ccc(F)cc3)N(Cc3ccccc3)C2=O)cc(OC)c1OC,50.7%,48.8%,89.6%,51%,99.3%,84.4%,70.3%,87.1%,62.1%,49.1%,77.3%,75.2%,77.4%,50.8%,42.2%,103%,63.1%
CC(=O)OC[Si](C)(C)c1ccccc1,110%,101%,108%,103%,103%,114%,112%,103%,112%,105%,107%,99.1%,101%,107%,99.9%,122%,110%
Cc1nn(-c2ccc(Cl)cc2)c(=O)n1CCOc1ccccc1Cl,88.9%,92.7%,102%,68.1%,92.9%,117%,121%,90.3%,89.9%,79.5%,94.4%,107%,–,98.3%,74%,106%,101%
CN1CCN(c2ccc3cc(-c4nc5ccccc5[nH]4)c(=O)oc3c2)CC1,64.5%,94.7%,102%,70.3%,101%,79.9%,97.2%,96.1%,86.9%,76.9%,87.7%,99.5%,107%,73.6%,81.9%,114%,90%
O=S(=O)(NCCCNc1nccc(-c2c(-c3ccc(O)cc3)nc3sccn23)n1)c1ccc(F)cc1,-13% (active),14.2%,14.4%,14.9%,-4.21% (active),5.53% (active),23%,11.5%,48.9%,-5.79% (active),14%,-17.9% (active),9.69% (active),6.45% (active),-40% (active),–,11.9%
OCc1c(-c2ccccc2)nc2sccn12,111%,67.5%,109%,103%,110%,88.2%,116%,77.7%,105%,104%,59.3%,114%,98.3%,103%,104%,–,97.6%
c1cc(-c2ccc3c(c2)OCO3)n2nccc2n1,97.1%,98.6%,94.2%,98.1%,106%,102%,–,105%,107%,88.2%,101%,98.2%,105%,89.9%,102%,86.9%,–
Cc1ccc(-c2csc3nc(C)c(CCCl)c(=O)n23)cc1,83.8%,103%,107%,82.1%,105%,78.8%,99.4%,–,105%,76.7%,119%,97.3%,–,78.3%,89.4%,109%,103%
CCN1C(=O)N[C@H]2[C@@H]3NC(=O)c4ccc(Cl)n4[C@@H]3C[C@]21O,-21.2% (active),1.27% (active),24.5%,3.02% (active),28.6%,1.44% (active),2.22% (active),-10.9% (active),76.4%,–,-23.4% (active),0.981% (active),3.96% (active),1.38% (active),0.673% (active),2.42% (active),5.68% (active)
